Compounds without any hit were thinned out: in the full panel of roughly 79,000, 15% have a hit. Values without a mark were called inactive. The source made the active and inactive calls. Rule as the data show it: active = growth inhibition above about 70%; inactive = the rest.
Assays:
[1] = NCI Yeast Anticancer Drug Screen. Data for the rad50 strain (AID 155);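 also: 0% = growth of vehicle-only cultures of the same strain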; conditions: S. cerevisiae rad50 strain growth inhibition, stronger effect = higher value
In short: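 DNA repair mutant yeast, compound exposure, growth read-out; inhibition is taken relative to vehicle.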

[2] = NCI Yeast Anticancer Drug Screen. Data for the mec2-1 strain (AID 157); conditions: S. cerevisiae mec2-1 strain, stronger effect = higher value
In short: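 Cells of the genetically defined mec2-1 yeast strain are incubated with test compound. Inhibition of growth is calculated against vehicle-treated controls.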

[3] = NCI Yeast Anticancer Drug Screen. Data for the sgs1 mgt1 strain (AID 161);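 also: 0% = growth of cultures given vehicle only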; conditions: S. cerevisiae sgs1 mgt1 strain, stronger effect = higher value
In short: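 Test agents were incubated with a DNA-repair-mutant yeast strain. Growth was then read and compared against vehicle-treated controls.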

[4] = NCI Yeast Anticancer Drug Screen. Data for the cln2 rad14 strain (AID 165);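 also: 0% = growth equal to vehicle treated cultures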; conditions: S. cerevisiae cln2 rad14 strain, stronger effect = higher value
In short: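 The screen exposed genetically defined yeast (cln2 rad14) to test compounds and scored growth inhibition relative to vehicle-treated controls.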

[5] = NCI Yeast Anticancer Drug Screen. Data for the bub3 strain (AID 167); conditions: S. cerevisiae bub3 mutant strain, stronger effect = higher value
In short: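 In this screen, a yeast mutant lacking normal mitotic checkpoint function is challenged with compound. Relative growth versus vehicle gives the inhibition value.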

[6] = NCI Yeast Anticancer Drug Screen. Data for the mlh1 rad18 strain (AID 175); conditions: S. cerevisiae mlh1 rad18 strain growth inhibition, stronger effect = higher value
In short: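 Compound-treated yeast growth, normalised to vehicle controls. Strain bears defined DNA repair mutations.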

[7] = at 5.0 µM (retest, dose inferred, filed as 0.5)
[8] = at 50.0 µM (retest, dose inferred, filed as 5.0)

Compound | growth inhibition [1, 7] | growth inhibition [1, 8] | growth inhibition ([1]; at 50.0 µM) | growth inhibition [2, 7] | growth inhibition [2, 8] | growth inhibition ([2]; at 50.0 µM) | growth inhibition [3, 7] | growth inhibition [3, 8] | growth inhibition ([3]; at 50.0 µM) | growth inhibition [4, 7] | growth inhibition [4, 8] | growth inhibition ([4]; at 50.0 µM) | growth inhibition [5, 7] | growth inhibition [5, 8] | growth inhibition ([5]; at 50.0 µM) | growth inhibition [6, 7] | growth inhibition [6, 8] | growth inhibition ([6]; at 50.0 µM)
CC1=CC(c2c(O)cc(O)c(C(=O)CCc3ccccc3)c2O)C(C(C)C)CC1 (stereo not given) | 11% | 88% (active) | 70.8% (active) | 10% | 85% (active) | 83% (active) | 1% | 91% (active) | 80% (active) | 3% | 87% (active) | 79.2% (active) | 21% | 96% (active) | 76% (active) | 8% | 76% (active) | 82.2% (active)
Cc1c(O)ccc2c1OCC(c1ccc(Cl)cc1)C2 (stereo not given) | -19% | 72% (active) | 87.9% (active) | 0% | 13% | 70.2% (active) | -7% | 21% | 72.8% (active) | 10% | 39% | 78.5% (active) | 32% | 85% (active) | 92.9% (active) | -10% | 43% | 94.2% (active)
CC(/C=C/NNC1=NC(c2ccccc2)C(c2ccccc2)=NN1)Sc1ccccc1N (stereo not given) | 43% | 43% | 92.8% (active) | 22% | 22% | 93.2% (active) | 31% | 31% | 90.7% (active) | 18% | 18% | 90.8% (active) | 25% | 25% | 92.9% (active) | 17% | 17% | 91.3% (active)
CC1=C(C(=O)Nc2ccccc2)C(c2cccc3ccccc23)C(C(=O)Nc2ccccc2)=C(C)N1 | -2% | 53% | 71% (active) | -17% | 51% | 91% (active) | 0% | 41% | 48.6% | -2% | 64% | 64.3% | -7% | 53% | 89% (active) | -4% | 53% | 58.7%
Cc1nn(C(=O)c2ccccc2O)c2c1C(c1ccc([N+](=O)[O-])cc1)SC(N)=N2 (stereo not given) | 6% | 81% (active) | 35.5% | -4% | 80% (active) | 47% | -1% | 89% (active) | 69.5% | -8% | 36% | 12.3% | -8% | 71% (active) | 91.2% (active) | 10% | 96% (active) | 53.4%
Oc1ccc(-c2ccc3ccccc3c2)cc1 | 2% | 98% (active) | 98.7% (active) | 6% | 97% (active) | 99.3% (active) | -3% | 98% (active) | 99.2% (active) | 3% | 99% (active) | 98.8% (active) | 1% | 98% (active) | 99.2% (active) | -2% | 99% (active) | 99.1% (active)
Cc1ncc(CO)c(C=NCCCCCCN=Cc2c(CO)cnc(C)c2[O-])c1[O-].[Cu+2] | -2% | -1% | 3.9% | -3% | 1% | -20.4% | -4% | -5% | -5.85% | -5% | -1% | 81.2% (active) | -3% | -1% | 25.9% | -2% | 0% | 25.4%
CCCCCCc1ccc(O)cc1O | 5% | 98% (active) | 99.5% (active) | -3% | 100% (active) | 99.8% (active) | -1% | 100% (active) | 99.5% (active) | -4% | 99% (active) | 99.5% (active) | -1% | 99% (active) | 99.5% (active) | -1% | 99% (active) | 36%
CCOC(=O)C(=N\Nc1c(C)cccc1C)/C(C)=N\NC(N)=S | -17% | 15% | 64.7% | -7% | 25% | 32.6% | 7% | 45% | 58.2% | -13% | -9% | 54.8% | -3% | 4% | 51.5% | 11% | 42% | 69.2%
O=C1OC(c2ccc(O)cc2)Sc2ccccc21 (stereo not given) | 6% | 66% | 81.1% (active) | 38% | 83% (active) | 74.2% (active) | -43% | 40% | 49.8% | 3% | 24% | -22.5% | -1% | 29% | 3.9% | 8% | 56% | 40%
COc1ccc(N=Nc2ccc(O)cc2)cc1 | 7% | 40% | 96.5% (active) | -5% | 62% | 96% (active) | 2% | 16% | 97.5% (active) | 7% | 59% | 92% (active) | -22% | 88% (active) | 96.4% (active) | 8% | 65% | 97% (active)
N#CS/C=C/SC#N | 99% (active) | 99% (active) | 99.5% (active) | 100% (active) | 100% (active) | 99.5% (active) | 99% (active) | 99% (active) | 99.5% (active) | 99% (active) | 100% (active) | 99.1% (active) | 100% (active) | 99% (active) | 99% (active) | 99% (active) | 100% (active) | 99.5% (active)
CCOC(=O)C1=C(C)NC(C)=C(C(=O)OCC)C1c1ccnc2ccccc12 | 10% | 94% (active) | 63.8% | 7% | 97% (active) | 54.4% | -26% | 96% (active) | 55% | -8% | 93% (active) | 63.8% | 10% | 93% (active) | 98% (active) | 10% | 96% (active) | 55.9%
Clc1sc2ccccc2c1Cl | 2% | -18% | 22.2% | -5% | -3% | -11.9% | 2% | 1% | 25.2% | 4% | -4% | 36.6% | -79% | 0% | -7.55% | -1% | -2% | 14.6%
CCCCCCCCCCCC[n+]1cc2ccccc2cc1C | 98% (active) | 98% (active) | 91.7% (active) | 99% (active) | 99% (active) | 90.8% (active) | 98% (active) | 99% (active) | 88.5% (active) | 97% (active) | 99% (active) | 86.7% (active) | 99% (active) | 99% (active) | 93.2% (active) | 97% (active) | 98% (active) | 90.8% (active)
O=C(O)CC1c2ccccc2-c2ccccc21 | -5% | 36% | 87.7% (active) | -24% | 24% | 64.5% | -4% | 31% | 78.7% (active) | -3% | 54% | 43.9% | -6% | 82% (active) | 82.8% (active) | -7% | 67% | 79.3% (active)
CCCCCOC(=O)c1ccc(O)cc1 | -3% | 98% (active) | -3.65% | 7% | 100% (active) | 36% | 2% | 99% (active) | 51.2% | -9% | 97% (active) | 13.1% | 32% | 99% (active) | 88.9% (active) | 3% | 99% (active) | 15.4%
CCCCNc1cccc2ncccc12 | 11% | 53% | 17.1% | 9% | 34% | 9.85% | 14% | 58% | 21.8% | 9% | 28% | -3.9% | 4% | 31% | -4.2% | 21% | 57% | 50%
CC1(CO)CCCC2(C)C1CCC1CC3C=CC12C1C(=O)OC(=O)C31 (stereo not given) | 41% | 79% (active) | 84.1% (active) | 25% | 77% (active) | 61.2% | 12% | 86% (active) | 24.6% | 30% | 82% (active) | 27.8% | 23% | 89% (active) | 62.2% | 36% | 88% (active) | 79.5% (active)
N#CC(C(=O)C(N)=O)c1ccc(Cl)cc1Cl (stereo not given) | 0% | -2% | 82.2% (active) | 1% | 6% | 99.6% (active) | 1% | 0% | 99.6% (active) | -4% | 8% | 91.3% (active) | -1% | 21% | 96.6% (active) | -3% | 2% | 99.2% (active)

Reference: PubChem BioAssay (NCI)
